Results reported in paper PMC7862700, “An all-to-all approach to the identification of sequence-specific readers for epigenetic DNA modifications on cytosine”.

Key:
Assay in all cases: DAPPL (digital affinity profiling via proximity ligation, sequencing); 10 mM Tris-HCl pH 7.5, 50 mM NaCl, 1 mM DTT, 4% glycerol, room temperature, 30 min; GST-TFs on glutathione beads, 16-mer random dsDNA library, 0.1% formaldehyde crosslink after washing; high values mean tight binding
FEV = molecular target: T1, FEV (Homo sapiens, UniProt Q99581 1-238); settings: protein: recombinant; tags: N-terminal GST; dsDNA, one strand shown
T1 sequence: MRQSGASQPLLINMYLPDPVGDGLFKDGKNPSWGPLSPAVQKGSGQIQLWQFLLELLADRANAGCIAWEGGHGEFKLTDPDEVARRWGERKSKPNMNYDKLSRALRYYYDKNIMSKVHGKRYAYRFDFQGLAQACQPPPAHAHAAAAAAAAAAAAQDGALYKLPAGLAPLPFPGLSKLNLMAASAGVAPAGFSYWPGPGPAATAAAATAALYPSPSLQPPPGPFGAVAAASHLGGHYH
Outline: (§1)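 After expression in yeast as GST fusions, human transcription factors were bound to glutathione beads, DNA-barcoded and mixed with a tag-only sample. The pools were incubated with 200 nmole of a 16-mer random double-stranded DNA library in Tris/NaCl/DTT/glycerol buffer (30 min, room temperature), washed and crosslinked with 0.1% formaldehyde. Proximity ligation with BsaI/T4 ligase ran for 1 h at 37 °C, before PCR amplification and sequencing on an Illumina NextSeq500. Binding signal is a hexamer's read frequency for a factor divided by its frequency for the tag-only sample.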

ETV5 = ETV5 (Homo sapiens, UniProt P41161 1-510); settings: protein: recombinant; tags: N-terminal GST; dsDNA, one strand shown
Outline: as §1

HSF1 = HSF1 (Homo sapiens, UniProt Q00613 1-529); settings: protein: recombinant; tags: N-terminal GST; chain copies: 3; dsDNA, one strand shown
Outline: as §1

SPIC = molecular target: T2, SPIC (Homo sapiens, UniProt Q8N5J4 1-248); settings: protein: recombinant; tags: N-terminal GST; dsDNA, one strand shown
T2 sequence: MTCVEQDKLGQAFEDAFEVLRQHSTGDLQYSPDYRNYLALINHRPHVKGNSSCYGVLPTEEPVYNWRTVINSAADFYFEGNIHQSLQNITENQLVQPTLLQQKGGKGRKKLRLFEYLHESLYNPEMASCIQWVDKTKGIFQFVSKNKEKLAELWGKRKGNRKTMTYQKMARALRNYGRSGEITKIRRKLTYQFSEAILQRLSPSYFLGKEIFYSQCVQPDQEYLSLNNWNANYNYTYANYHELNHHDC
Outline: as §1

ELF4 = ELF4 (Homo sapiens, UniProt Q99607 1-663); settings: protein: recombinant; tags: N-terminal GST; dsDNA, one strand shown
Outline: as §1

ELK4 = molecular target: T3, ELK4 (Homo sapiens, UniProt P28324-2 1-405); settings: protein: recombinant; tags: N-terminal GST; dsDNA, one strand shown
T3 sequence: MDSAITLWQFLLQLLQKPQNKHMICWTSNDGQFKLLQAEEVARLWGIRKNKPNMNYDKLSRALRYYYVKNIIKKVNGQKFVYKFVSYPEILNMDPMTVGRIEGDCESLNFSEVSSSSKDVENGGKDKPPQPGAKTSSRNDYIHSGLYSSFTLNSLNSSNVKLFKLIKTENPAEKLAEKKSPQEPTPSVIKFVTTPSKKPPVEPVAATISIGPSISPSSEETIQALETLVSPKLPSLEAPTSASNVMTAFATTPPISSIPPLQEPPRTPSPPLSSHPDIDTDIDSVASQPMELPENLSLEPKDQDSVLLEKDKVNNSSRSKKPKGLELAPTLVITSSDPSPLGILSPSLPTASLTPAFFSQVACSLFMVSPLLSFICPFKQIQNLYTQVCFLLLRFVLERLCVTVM
Outline: as §1

ETV2 = molecular target: T4, ETV2 (Homo sapiens, UniProt O00321 1-342); settings: protein: recombinant; tags: N-terminal GST; dsDNA, one strand shown
T4 sequence: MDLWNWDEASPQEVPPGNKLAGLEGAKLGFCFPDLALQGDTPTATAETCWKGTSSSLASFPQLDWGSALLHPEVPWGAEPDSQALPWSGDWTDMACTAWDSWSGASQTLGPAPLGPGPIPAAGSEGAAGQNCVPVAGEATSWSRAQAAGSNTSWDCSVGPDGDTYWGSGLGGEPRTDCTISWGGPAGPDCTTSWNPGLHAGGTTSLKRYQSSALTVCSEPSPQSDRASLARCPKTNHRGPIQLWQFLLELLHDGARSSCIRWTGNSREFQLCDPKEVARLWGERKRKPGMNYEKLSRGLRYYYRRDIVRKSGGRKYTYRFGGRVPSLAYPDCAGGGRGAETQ
Outline: as §1

ELF3 = molecular target: T5, ELF3 (Homo sapiens, UniProt P78545 1-371); settings: protein: recombinant; tags: N-terminal GST; dsDNA, one strand shown
T5 sequence: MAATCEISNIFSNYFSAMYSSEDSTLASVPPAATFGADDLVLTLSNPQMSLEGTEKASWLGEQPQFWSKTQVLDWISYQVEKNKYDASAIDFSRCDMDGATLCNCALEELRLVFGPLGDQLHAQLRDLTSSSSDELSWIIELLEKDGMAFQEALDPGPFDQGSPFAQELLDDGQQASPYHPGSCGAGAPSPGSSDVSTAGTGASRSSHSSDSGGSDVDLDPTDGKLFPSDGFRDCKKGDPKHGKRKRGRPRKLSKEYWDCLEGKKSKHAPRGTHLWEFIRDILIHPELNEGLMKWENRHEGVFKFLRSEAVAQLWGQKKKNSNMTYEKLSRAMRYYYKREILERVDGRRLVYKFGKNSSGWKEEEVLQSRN
Outline: as §1

CRX = CRX (Homo sapiens, UniProt O43186 1-299); settings: protein: recombinant; tags: N-terminal GST; dsDNA, one strand shown
Outline: as §1

ETV1 = ETV1 (Homo sapiens, UniProt P50549 1-477); settings: protein: recombinant; tags: N-terminal GST; dsDNA, one strand shown
Outline: as §1

ERF = molecular target: T6, ERF (Homo sapiens, UniProt P50548 1-548); settings: protein: recombinant; tags: N-terminal GST; dsDNA, one strand shown
T6 sequence: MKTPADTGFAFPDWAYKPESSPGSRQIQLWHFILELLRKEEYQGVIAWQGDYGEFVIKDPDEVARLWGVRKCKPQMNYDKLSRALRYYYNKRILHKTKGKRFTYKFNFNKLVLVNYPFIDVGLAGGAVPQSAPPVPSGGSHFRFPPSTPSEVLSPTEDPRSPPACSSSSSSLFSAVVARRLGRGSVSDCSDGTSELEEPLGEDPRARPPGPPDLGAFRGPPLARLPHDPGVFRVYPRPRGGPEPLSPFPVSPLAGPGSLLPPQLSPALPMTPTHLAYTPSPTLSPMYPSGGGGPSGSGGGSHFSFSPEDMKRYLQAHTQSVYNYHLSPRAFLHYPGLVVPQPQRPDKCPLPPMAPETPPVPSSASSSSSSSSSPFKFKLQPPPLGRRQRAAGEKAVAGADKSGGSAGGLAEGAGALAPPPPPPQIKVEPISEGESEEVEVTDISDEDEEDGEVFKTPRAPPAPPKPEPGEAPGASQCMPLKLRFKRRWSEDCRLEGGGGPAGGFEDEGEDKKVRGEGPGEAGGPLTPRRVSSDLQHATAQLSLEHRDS
Outline: as §1

ETV3L = molecular target: T7, ETV3L (Homo sapiens, UniProt Q6ZN32 1-361); settings: protein: recombinant; tags: N-terminal GST; dsDNA, one strand shown
T7 sequence: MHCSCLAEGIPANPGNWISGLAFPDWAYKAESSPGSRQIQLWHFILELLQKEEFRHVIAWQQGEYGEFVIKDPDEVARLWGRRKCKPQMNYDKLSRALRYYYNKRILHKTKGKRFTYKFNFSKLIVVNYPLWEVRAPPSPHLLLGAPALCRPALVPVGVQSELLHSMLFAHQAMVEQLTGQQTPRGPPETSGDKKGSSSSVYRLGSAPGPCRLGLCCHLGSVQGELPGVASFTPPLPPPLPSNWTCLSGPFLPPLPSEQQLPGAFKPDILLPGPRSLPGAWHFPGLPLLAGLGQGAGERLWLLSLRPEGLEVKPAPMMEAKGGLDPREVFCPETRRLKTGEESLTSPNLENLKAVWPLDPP
Outline: as §1

ETS2 = molecular target: T8, ETS2 (Homo sapiens, UniProt P15036 1-469); settings: protein: recombinant; tags: N-terminal GST; dsDNA, one strand shown
T8 sequence: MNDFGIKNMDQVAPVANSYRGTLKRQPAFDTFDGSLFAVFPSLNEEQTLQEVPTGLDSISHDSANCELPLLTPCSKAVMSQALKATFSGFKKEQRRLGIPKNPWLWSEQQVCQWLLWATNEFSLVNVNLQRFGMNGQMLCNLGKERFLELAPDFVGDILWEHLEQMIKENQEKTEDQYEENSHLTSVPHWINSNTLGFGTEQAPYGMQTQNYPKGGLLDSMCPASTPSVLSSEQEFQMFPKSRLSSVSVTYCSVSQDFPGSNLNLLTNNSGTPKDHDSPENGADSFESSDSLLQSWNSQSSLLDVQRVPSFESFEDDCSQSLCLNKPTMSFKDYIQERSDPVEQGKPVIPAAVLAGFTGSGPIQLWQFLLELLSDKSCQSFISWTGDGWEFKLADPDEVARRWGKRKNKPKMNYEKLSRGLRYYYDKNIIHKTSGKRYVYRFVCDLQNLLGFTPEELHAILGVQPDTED
Outline: as §1

SPDEF = molecular target: T9, SPDEF (Homo sapiens, UniProt O95238 1-335); settings: protein: recombinant; tags: N-terminal GST; dsDNA, one strand shown
T9 sequence: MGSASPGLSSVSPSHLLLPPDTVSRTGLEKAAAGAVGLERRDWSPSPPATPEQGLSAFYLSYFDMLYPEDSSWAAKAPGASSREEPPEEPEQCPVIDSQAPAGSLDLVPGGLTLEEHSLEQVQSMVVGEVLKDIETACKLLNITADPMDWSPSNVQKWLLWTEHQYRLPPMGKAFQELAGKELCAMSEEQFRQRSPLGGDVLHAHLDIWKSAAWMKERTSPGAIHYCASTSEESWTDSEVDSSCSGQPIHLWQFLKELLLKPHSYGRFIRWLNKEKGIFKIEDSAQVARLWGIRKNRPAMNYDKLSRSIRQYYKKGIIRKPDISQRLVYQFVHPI
Outline: as §1

ETV7 = molecular target: T10, ETV7 (Homo sapiens, UniProt Q9Y603 1-341); settings: protein: recombinant; tags: N-terminal GST; dsDNA, one strand shown
T10 sequence: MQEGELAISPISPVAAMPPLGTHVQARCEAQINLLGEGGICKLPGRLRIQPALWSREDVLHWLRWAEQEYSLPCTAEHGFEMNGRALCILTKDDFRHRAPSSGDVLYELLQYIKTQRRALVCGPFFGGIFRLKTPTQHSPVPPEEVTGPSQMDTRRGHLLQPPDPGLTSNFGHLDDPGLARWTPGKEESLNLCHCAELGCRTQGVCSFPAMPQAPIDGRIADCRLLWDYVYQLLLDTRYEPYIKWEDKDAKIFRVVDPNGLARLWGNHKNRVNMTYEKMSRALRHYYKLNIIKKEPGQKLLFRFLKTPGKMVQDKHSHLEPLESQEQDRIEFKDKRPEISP
Outline: as §1

ELF5 = molecular target: T11, ELF5 (Homo sapiens, UniProt Q9UKW6-2 1-255); settings: protein: recombinant; tags: N-terminal GST; dsDNA, one strand shown
T11 sequence: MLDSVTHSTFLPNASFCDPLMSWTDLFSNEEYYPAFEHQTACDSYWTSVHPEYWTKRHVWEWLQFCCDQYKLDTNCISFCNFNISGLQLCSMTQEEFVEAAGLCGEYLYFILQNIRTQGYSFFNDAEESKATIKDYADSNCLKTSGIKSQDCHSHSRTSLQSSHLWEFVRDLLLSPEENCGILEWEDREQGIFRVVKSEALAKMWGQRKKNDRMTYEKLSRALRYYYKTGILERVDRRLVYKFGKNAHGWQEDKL
Outline: as §1

ETV3 = molecular target: T12, ETV3 (Homo sapiens, UniProt P41162-2 1-143); settings: protein: recombinant; tags: N-terminal GST; dsDNA, one strand shown
T12 sequence: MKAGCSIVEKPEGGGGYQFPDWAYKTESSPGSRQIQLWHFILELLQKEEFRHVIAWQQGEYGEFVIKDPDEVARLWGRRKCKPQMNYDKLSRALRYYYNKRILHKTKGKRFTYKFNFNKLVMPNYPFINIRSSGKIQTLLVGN
Outline: as §1

ETV6 = ETV6 (Homo sapiens, UniProt P41212 1-452); settings: protein: recombinant; tags: N-terminal GST; dsDNA, one strand shown
Outline: as §1

Sequence of ETV5 (P41161 whole entry): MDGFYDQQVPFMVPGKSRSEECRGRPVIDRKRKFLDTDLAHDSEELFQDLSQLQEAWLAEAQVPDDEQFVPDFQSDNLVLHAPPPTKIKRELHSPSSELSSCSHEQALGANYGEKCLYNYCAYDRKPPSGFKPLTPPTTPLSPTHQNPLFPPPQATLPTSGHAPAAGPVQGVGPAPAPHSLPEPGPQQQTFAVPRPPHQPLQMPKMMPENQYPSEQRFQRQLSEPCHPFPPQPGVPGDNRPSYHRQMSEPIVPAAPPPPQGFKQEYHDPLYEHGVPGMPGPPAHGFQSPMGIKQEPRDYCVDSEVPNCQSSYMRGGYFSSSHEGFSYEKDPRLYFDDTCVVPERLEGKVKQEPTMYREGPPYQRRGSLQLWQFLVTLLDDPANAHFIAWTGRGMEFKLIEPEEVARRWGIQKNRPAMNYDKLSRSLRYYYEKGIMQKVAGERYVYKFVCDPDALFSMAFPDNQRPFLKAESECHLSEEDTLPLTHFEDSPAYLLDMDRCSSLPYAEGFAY
Sequence of ETV6 (P41212 whole entry): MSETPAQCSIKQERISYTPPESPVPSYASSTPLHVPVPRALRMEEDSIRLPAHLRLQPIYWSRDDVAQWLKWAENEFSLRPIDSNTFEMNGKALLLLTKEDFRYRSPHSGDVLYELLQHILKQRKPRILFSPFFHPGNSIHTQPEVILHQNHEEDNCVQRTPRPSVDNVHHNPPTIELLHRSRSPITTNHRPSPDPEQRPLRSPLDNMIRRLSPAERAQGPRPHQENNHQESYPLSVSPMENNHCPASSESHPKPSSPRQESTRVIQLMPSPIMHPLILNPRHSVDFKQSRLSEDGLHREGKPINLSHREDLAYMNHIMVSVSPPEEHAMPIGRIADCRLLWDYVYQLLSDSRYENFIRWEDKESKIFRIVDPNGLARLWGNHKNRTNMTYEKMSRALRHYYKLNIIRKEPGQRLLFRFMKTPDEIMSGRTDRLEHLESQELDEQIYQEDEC
Sequence of ETV1 (P50549 whole entry): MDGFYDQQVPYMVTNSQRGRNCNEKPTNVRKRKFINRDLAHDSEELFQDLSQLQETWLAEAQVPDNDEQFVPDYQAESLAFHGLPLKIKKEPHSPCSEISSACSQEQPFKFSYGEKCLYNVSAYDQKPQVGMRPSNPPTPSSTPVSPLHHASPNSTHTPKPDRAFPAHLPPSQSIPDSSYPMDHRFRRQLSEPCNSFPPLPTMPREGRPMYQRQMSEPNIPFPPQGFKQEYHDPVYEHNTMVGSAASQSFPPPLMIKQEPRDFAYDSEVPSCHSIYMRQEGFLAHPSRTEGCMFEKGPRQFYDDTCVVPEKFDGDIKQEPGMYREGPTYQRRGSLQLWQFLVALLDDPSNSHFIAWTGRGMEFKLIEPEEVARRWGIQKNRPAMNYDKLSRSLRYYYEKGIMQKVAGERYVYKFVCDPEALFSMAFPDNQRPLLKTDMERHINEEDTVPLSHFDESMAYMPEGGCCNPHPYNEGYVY
Sequence of HSF1 (Q00613 whole entry): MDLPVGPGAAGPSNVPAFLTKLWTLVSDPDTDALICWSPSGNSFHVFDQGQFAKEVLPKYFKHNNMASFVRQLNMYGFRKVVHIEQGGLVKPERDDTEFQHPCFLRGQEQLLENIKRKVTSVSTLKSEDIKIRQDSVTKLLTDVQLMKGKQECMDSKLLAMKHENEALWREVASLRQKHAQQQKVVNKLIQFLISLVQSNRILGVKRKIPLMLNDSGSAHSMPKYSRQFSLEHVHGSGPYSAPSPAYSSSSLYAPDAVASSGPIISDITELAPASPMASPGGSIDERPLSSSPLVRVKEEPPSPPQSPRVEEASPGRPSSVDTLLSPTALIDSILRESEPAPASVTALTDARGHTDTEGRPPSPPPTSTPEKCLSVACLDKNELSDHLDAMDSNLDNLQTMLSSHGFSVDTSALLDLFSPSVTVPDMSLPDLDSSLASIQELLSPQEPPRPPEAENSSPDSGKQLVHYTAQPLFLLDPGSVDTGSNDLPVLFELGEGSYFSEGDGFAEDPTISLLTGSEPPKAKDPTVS
Sequence of CRX (O43186 whole entry): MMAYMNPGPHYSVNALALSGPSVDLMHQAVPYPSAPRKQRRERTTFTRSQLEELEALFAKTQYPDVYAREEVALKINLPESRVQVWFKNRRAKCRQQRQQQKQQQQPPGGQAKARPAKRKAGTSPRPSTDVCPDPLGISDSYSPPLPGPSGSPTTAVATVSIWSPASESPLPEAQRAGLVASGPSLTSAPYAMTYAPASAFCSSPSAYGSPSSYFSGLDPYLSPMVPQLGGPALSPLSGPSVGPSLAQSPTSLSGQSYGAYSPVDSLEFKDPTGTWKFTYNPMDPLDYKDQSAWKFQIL
Sequence of ELF4 (Q99607 whole entry): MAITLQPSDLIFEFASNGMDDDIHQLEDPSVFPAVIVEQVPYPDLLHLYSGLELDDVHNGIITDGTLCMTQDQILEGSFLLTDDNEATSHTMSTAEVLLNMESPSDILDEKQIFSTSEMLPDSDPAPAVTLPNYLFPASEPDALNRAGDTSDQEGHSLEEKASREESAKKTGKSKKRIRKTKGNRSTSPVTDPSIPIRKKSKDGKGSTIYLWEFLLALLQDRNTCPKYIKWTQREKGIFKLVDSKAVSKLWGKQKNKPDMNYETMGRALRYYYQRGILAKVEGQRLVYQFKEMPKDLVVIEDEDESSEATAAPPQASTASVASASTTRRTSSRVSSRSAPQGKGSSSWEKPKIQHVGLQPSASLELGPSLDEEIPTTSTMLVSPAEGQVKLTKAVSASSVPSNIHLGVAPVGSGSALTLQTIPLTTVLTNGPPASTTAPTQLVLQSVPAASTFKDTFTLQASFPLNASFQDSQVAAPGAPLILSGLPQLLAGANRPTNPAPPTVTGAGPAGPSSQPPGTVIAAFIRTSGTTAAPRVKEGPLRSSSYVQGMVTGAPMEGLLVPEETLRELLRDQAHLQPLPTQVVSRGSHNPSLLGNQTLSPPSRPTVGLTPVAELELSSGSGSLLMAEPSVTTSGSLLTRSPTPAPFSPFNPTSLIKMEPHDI

Sequence	binding signal (FEV)	binding signal (ETV5)	binding signal (HSF1)	binding signal (SPIC)	binding signal (ELF4)	binding signal (ELK4)	binding signal (ETV2)	binding signal (ELF3)	binding signal (CRX)	binding signal (ETV1)	binding signal (ERF)	binding signal (ETV3L)	binding signal (ETS2)	binding signal (SPDEF)	binding signal (ETV7)	binding signal (ELF5)	binding signal (ETV3)	binding signal (ETV6)
CGCTTT	1.18 fold enrichment (6-mer frequency, TF over GST control)	1.21 fold enrichment (6-mer frequency, TF over GST control)	1.11 fold enrichment (6-mer frequency, TF over GST control)	1.17 fold enrichment (6-mer frequency, TF over GST control)	1.31 fold enrichment (6-mer frequency, TF over GST control)	1.17 fold enrichment (6-mer frequency, TF over GST control)	1.09 fold enrichment (6-mer frequency, TF over GST control)	1.22 fold enrichment (6-mer frequency, TF over GST control)	1.37 fold enrichment (6-mer frequency, TF over GST control)	1.4 fold enrichment (6-mer frequency, TF over GST control)	1.24 fold enrichment (6-mer frequency, TF over GST control)	1.26 fold enrichment (6-mer frequency, TF over GST control)	1.36 fold enrichment (6-mer frequency, TF over GST control)	1.2 fold enrichment (6-mer frequency, TF over GST control)	1.4 fold enrichment (6-mer frequency, TF over GST control)	1.25 fold enrichment (6-mer frequency, TF over GST control)	1.3 fold enrichment (6-mer frequency, TF over GST control)	1.31 fold enrichment (6-mer frequency, TF over GST control)
CTCGTC	1.31 fold enrichment (6-mer frequency, TF over GST control)	1.31 fold enrichment (6-mer frequency, TF over GST control)	1.22 fold enrichment (6-mer frequency, TF over GST control)	1.37 fold enrichment (6-mer frequency, TF over GST control)	1.42 fold enrichment (6-mer frequency, TF over GST control)	1.57 fold enrichment (6-mer frequency, TF over GST control)	1.25 fold enrichment (6-mer frequency, TF over GST control)	1.47 fold enrichment (6-mer frequency, TF over GST control)	1.02 fold enrichment (6-mer frequency, TF over GST control)	1.45 fold enrichment (6-mer frequency, TF over GST control)	1.4 fold enrichment (6-mer frequency, TF over GST control)	1.24 fold enrichment (6-mer frequency, TF over GST control)	1.46 fold enrichment (6-mer frequency, TF over GST control)	1.35 fold enrichment (6-mer frequency, TF over GST control)	1.46 fold enrichment (6-mer frequency, TF over GST control)	1.32 fold enrichment (6-mer frequency, TF over GST control)	1.34 fold enrichment (6-mer frequency, TF over GST control)	1.46 fold enrichment (6-mer frequency, TF over GST control)
